# A549 tox = Nrf2 qHTS screen for inhibitors: counterscreen for cytotoxicity; 390,000 compounds, 0.16% hits; AID 504648, 2011; Potency, µM (titrated, usually from 46 µM), for the others: at the highest dose activity change, negative = cytotoxicity, hits mostly inhibitors; A549 ARE-Fluc cells, CellTiter-Fluor viability, 18-24 h; also: potency is read from the fitted curve at half-maximal effect
#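 A549 ARE_Fluc cells in 5% FBS OPTI-MEM were exposed to compounds in concentration-response for 18-24 h at 37 deg C. Viability was read by CellTiter-Fluor fluorescence (Ex 405/Em 525) after 30 min, before the luciferase read.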
# Nrf2 block = Nrf2 qHTS screen for inhibitors; A549 ARE-Fluc reporter, luciferase luminescence, 18-24 h; Potency, µM (doses to about 46 µM), inactives show top-dose activity change, negative = inhibition, most hits filed as inhibitors; 360,000 compounds, 2.1% hits; AID 504444, 2011; also: potency is read from the fitted curve at half-maximal effect; nearly all actives have a fitted effect of over 60% in size
#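 Reporter: ARE-Fluc in A549. Exposure: 18-24 h, 37 °C, 5% CO2, 5% FBS OPTI-MEM. Readouts: fluorescent cytotoxicity (CellTiter-Fluor), then luminescent Nrf2 signal after BugLite.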
# PI4K2A inh = qHTS for small molecular inhibitors of PI4K2A; 420,000 compounds, 0.13% hits; AID 1346378, 2018; activity change, negative = inhibition, % at 76.9 µM; purified PI4K2A, ADP-Glo luminescence, 1 h; active compounds read low; Phosphatidylinositol 4-kinase type 2-alpha (Homo sapiens), Q9BTU6; in the data active = activity change below about -50%; inconclusive = mostly about -30% to -49%;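 also: -100% = wells without enzyme as full effect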
# Target sequence (Q9BTU6 whole entry, looked up): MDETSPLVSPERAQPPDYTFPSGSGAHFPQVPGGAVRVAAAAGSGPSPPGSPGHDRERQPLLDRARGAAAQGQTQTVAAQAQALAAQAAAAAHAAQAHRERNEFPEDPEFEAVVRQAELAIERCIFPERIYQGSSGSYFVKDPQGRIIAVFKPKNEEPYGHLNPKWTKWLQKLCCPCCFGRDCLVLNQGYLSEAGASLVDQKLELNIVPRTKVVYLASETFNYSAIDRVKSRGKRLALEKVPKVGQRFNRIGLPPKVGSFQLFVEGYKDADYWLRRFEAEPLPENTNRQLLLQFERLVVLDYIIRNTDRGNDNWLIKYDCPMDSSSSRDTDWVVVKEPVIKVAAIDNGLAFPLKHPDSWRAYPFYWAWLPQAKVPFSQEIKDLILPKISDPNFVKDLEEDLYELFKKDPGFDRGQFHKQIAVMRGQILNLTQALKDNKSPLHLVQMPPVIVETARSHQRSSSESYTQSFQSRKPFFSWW
#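 PI4K2A activity was measured by ADP-Glo luminescence: enzyme (4 ug/mL stock) and phosphatidylinositol (1.2 mM stock) in Tris pH 7.5/MgCl2/EGTA/Triton X-100 buffer were reacted with ATP (300 microM stock) for one hour at ambient temperature.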
# KB-3-1 tox = qHTS assay for MDR1-selective chemotherapeutics: Primary screen using the parental adenocarcinoma cell KB-3-1 | 400,000 compounds, 1.4% hits | Potency, µM (top dose mostly 46.1 µM), actives largely listed as cytotoxic | KB-3-1 viability, CellTiter-Glo ATP luminescence, 72 h; also: potency is read from the fitted curve at half-maximal effect; nearly all actives have a fitted effect of over 60% in size
#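 Screening of KB-3-1 cells (DMEM, 10% FBS, phenol-red free) ran from lowest to highest compound concentration; after 72 h at 37 °C viability was read luminescently and curves fitted.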
# KB-V1 cytotox = qHTS assay for MDR1-selective chemotherapeutics: Primary screen using the drug-selected MDR subline cells KB-V1; KB-V1 MDR cells viability, CellTiter-Glo, 72 h; 400,000 compounds, 3.4% hits; Potency, µM (series often up to 46.1 µM), usual class: cytotoxic; also: potency is read from the fitted curve at half-maximal effect; nearly all actives have a fitted effect of over 60% in size
#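 KB-V1 MDR subline cells in DMEM (phenol-red free, 10% FBS) exposed to compounds in qHTS concentration series for 72 h at 37 degrees C. Viability read by CellTiter-Glo luminescence; concentration-effect curves fitted after normalization and correction.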
# Giardia kill = Small Molecules that selectively kill Giardia lamblia: qHTS. activity change, % at 7.66 µM, hits read low. 340,000 compounds, 0.15% hits. Giardia lamblia trophozoite viability; in the data active = activity change below about -80%; inconclusive = between about -30% and that limit;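 also: parasites exposed to compound for two days anaerobically before the ATP read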
#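 Luminescence from cellular ATP indicates surviving trophozoites (100 cells/well) following 48 hrs anaerobic compound treatment at 37 deg C; signal develops 15-30 min at room temperature.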
# Active calls of the source: *; i = inactive; ? = inconclusive; · = no result shown; ! = repeats disagree; [ ] = remark or other dose. A selection: hits, their analogues and other compounds. The true share with any hit is near 5.7%. Unless noted, calls follow the shape of the dose curve; as a rule, active = well fitted curve in the direction sought with a large enough effect; inconclusive = small, poorly fitted or top-dose-only effect, or another doubt; inactive = no such curve, though single readings can be large; an effect the other way counts as inactive or inconclusive. Unless noted, % is scaled to controls: 0 for no effect and ±100 for the full control effect.
SMILES,A549 tox,Nrf2 block,PI4K2A inh,KB-3-1 tox,KB-V1 cytotox,Giardia kill
O=C1CC(c2ccccc2)Cc2nc3nc(C(F)(F)F)nn3cc21 (centres undefined),-8.1%[1.84 µM],3.0%,6.5,i,i,-5.1
COc1cccc2c1C(=O)c1c(O)c3c(c(O)c1C2=O)C[C@@](O)(C(=O)CO)C[C@@H]3O[C@H]1C[C@H](N)[C@H](O[C@@H]2CCCCO2)[C@H](C)O1,·,·,-15.9,·,·,·
COc1ccc(N/C=C2\CCOC2=O)cc1,9.2%,-19.9%,-1.6,i,i,5.0
COc1ccc(CCNC2CC(=O)N(CCc3ccc(OC)c(OC)c3)C2=O)cc1OC (centres undefined),-6.1%,-7.8%,7.3,i,18.4µM*,-11.1
COc1ccc(OC(=O)N(CC(=O)O)Cc2ccc(OCCc3nc(-c4ccccc4)oc3C)cc2)cc1,·,·,-2.0,·,·,·
CCCNC(=O)c1cc(S(=O)(=O)N2CCc3ccccc32)cn1C,-11.6%,11.6µM*,1.5,i,?,-6.3
COc1ccc(Br)cc1/C=C/C(=O)c1ccc(NC(C)=O)cc1,8.2µM*,5.17µM*,-2.6,4.11µM*,?,-0.1
COc1ccc(C(=O)Nc2ccc(-c3nc4ccccc4[nH]3)cc2)cc1OC,·,·,·,i,?,·
O=C(c1ccc(-n2c(SCc3cc(F)ccc3F)nc3ccccc3c2=O)cc1)N1CCOCC1,5.2%,0.9%,0.2,?,0.651µM*,33.6
Cc1cccnc1Nc1nc(-c2ccccc2)cs1,3.6%,?,-9.6,i,i,-8.3
CC1CCN(c2ccc(C(=O)O)cc2NS(=O)(=O)c2ccc(C(C)(C)C)cc2)CC1,·,·,-3.3,·,·,·
CCOC(=O)[C@]12CCCC=C1N(Cc1ccc(OC)cc1)C(=O)[C@@H]2CC(=O)NCc1cccc2ccccc12,·,·,0.9,·,·,·
CCOC(=O)c1ccc(NC(=O)CCc2nc(-c3ccc(C)cc3)no2)cc1,-19.3%,14.6µM*,4.9,i,i,0.5
CC1=CC(=C(c2ccc(N)cc2)c2ccc(N)cc2)C=CC1=N,·,·,·,2.31µM*,?,·
CSC1=C(C#N)C(c2ccc(Cl)cc2)C2=C(CC(C)(C)CC2=O)N1 (centres undefined),-4.4%,?,5.0,?,20.6µM*,-4.6
CSc1nc(Oc2ccc3ccccc3c2)c2sccc2n1,-10.4%,?,-18.5,5.17µM*,?,3.1
CC(C)C(=O)OCc1cccc(OC(=O)[C@@H]2N3C(=O)[C@@H](NC(=O)Cc4ccccc4)[C@H]3SC2(C)C)c1,·,·,-4.6,·,·,·
CCOc1ccc2[nH]c(=O)c(CN(Cc3cccs3)Cc3nnnn3C(C)(C)CC)cc2c1,?,?,-1.4,i,18.4µM*,-1.0
COc1ccc2[nH]c(=O)c(CNc3cccc(C)c3)cc2c1,-13.2%,?,10.9,?,5.8µM*,-23.9
C=CCNc1nc(Nc2ccc(OC)c(OC)c2)c2sc(-c3ccccc3)cc2n1,·,·,-6.0,2.06µM*,?,·
CCCCCCCCN1C(=O)[C@@H](CC(=O)NCc2cccc(C(F)(F)F)c2)C[C@@]2(C(=O)OC)C1=C[C@H](C(C)C)O[C@@H]2C1CC1,·,·,-2.6,·,·,·
O=c1c2cc(NC(=S)NC3CCCCC3)ccc2nc2n1CCCCC2,3.3%,?,0.2,i,?,-2.9
CN=c1scc(-c2ccc([N+](=O)[O-])cc2)n1/N=C/c1ccco1,-15.7%,?,-11.5,i,i,?
COc1ccc(OC)c(NC(=O)Cc2csc(NC(=O)Nc3ccccc3OC)n2)c1,12.1%,-25.1%,-4.1,i,?,5.3
Cc1ccc(-c2noc(CCCC(=O)NC3CCCCC3)n2)cc1,-3.4%,?,28.6,?,16.4µM*,-0.8
SMILES,A549 tox,Nrf2 block,PI4K2A inh,KB-3-1 tox,KB-V1 cytotox,Giardia kill
COc1ccc(C(=O)Nc2sc(C(=O)N(C)C)c(C)c2C#N)cc1[N+](=O)[O-],-5.0%,7.1%,-5.6,?,18.4µM*,-2.8
N#CCc1c(C#N)c(N)nc(N2CCN(S(=O)(=O)c3ccccc3F)CC2)c1C#N,0.4%,-8.3%,0.5,i,i,-1.8
CSc1nc(N)nc2c1ncn2CC(=O)NCCCc1ccccc1,-1.1%,?,0.0,i,i,3.2
C=CCN1CC(=O)N2C(c3ccccc3)c3[nH]c4ccccc4c3C[C@H]2C1=O (some centres undefined),-5.0%,?,2.2,6.51µM*,i,2.3
CC(NC(=S)NC1CCCCC1)c1ccc(C(C)(C)C)cc1 (centres undefined),1.4%,?,-1.4,?,11.6µM*,-4.1
CCC(COC)NCc1cn(-c2ccc(OC)cc2)nc1-c1cccc(F)c1 (centres undefined),0.0%,-1.4%,-6.3,i,5.17µM*,1.3
COC(=O)c1ccc(OCC(O)CNC2CCCC2)cc1 (centres undefined),0.6%,-1.4%,-1.0,i,i,-1.5
OC(CNC1CCCCC1)COCCOc1ccc(Br)cc1 (centres undefined),11.0%,8.6%,-5.3,i,23.1µM*,-1.8
COc1ccc(S(=O)(=O)NCc2ccccn2)cc1NC(=O)c1ccccc1,3.3%,?,-1.4,13µM*,?,1.2
Cc1ccccc1N1CCN(Cc2ccc([N+](=O)[O-])o2)CC1,-0.1%,-13.8%,-13.9,i,i,-83.1*
Cc1cccc(C)c1NS(=O)(=O)c1ccc(-c2cnc(C3CC3)o2)cc1,0.5%,-11.0%,-4.8,0.0231µM*,0.731µM*,-3.8
C[N+](C)(C)CC(O)CC(=O)[O-] (centres undefined),·,·,-2.5,·,·,·
CCN1C(=O)[C@H]2[C@@H](c3ccc(-c4ccccc4)cc3)N3CCC[C@@]3(C(=O)OC)[C@H]2C1=O,-2.1%,14.6µM*,1.8,i,i,-15.5
COc1ccc2[nH]cc(CCN=C(NC(=O)c3ccccc3F)Nc3nc(C)cc(C)n3)c2c1,-8.4%,-0.9%,-10.9,?,?,·
CC(=O)N1CCN(c2nc(-c3ccco3)c3c(c2C#N)CC(C)(C)SC3)CC1,-16.8%,-18.0%,-4.0,i,i,-2.0
COc1cccc(CNc2nc(NC(C)C)nc3ccsc23)c1OC,·,·,-1.4,i,i,·
CN1CC(O)([C@H](Cc2ccccc2)NC(=O)OC(C)(C)C)OCC1C(=O)NCc1cccc2ccccc12 (some centres undefined),·,·,4.4,·,·,·
Cc1nn(CCCC(=O)Nc2cc(Oc3ccc(F)cc3)cc([N+](=O)[O-])c2)c(C)c1[N+](=O)[O-],-19.5%,?,-2.1,i,5.8µM*,2.4
CC(=O)NC1=C(Nc2ccc(N(C)C)cc2)C(=O)c2ccccc2C1=O,?,?,?,i,i,-0.6
CCN(CC)CCCNC(=O)CSc1nnc(-c2ccncc2)n1-c1ccc(OC)cc1,·,·,-2.1,·,·,·

# From PubChem
